Results filed as inconclusive are left out. The source made the active and inactive calls. Calls come from the whole dose curve; as a rule, active = well fitted curve in the direction sought with a large enough effect; inconclusive = small, poorly fitted or top-dose-only effect, or another doubt; inactive = no such curve, though single readings can be large; an effect the other way counts as inactive or inconclusive.
Assays:
[1] = target: Tyrosine-protein phosphatase non-receptor type substrate 1 (Homo sapiens) + Leukocyte surface antigen CD47 (Homo sapiens) (UniProt P78324+Q08722); assay: CD47-SIRPalpha protein protein interaction - Alpha assay qHTS validation (AID 1347059);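 note: bead proximity luminescence from CD47 binding SIRPalpha after compound preincubation with SIRPalpha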
Chain of Tyrosine-protein phosphatase non-receptor type substrate 1 (Homo sapiens) + Leukocyte surface antigen CD47 (Homo sapiens) (P78324 whole entry, looked up, the tested form may be a part): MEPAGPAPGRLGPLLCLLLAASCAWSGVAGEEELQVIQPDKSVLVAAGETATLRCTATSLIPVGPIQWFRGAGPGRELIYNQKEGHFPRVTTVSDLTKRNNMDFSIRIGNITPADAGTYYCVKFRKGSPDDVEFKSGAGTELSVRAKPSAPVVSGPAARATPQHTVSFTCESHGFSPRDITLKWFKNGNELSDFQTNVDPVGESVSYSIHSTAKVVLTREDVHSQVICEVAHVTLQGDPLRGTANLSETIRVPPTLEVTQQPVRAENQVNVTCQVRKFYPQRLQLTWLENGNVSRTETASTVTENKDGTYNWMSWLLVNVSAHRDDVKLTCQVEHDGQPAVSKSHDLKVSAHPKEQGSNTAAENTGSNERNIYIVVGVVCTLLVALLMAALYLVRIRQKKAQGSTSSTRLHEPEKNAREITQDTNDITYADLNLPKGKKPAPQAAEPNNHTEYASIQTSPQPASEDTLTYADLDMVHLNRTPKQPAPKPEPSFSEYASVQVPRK
Chain of Tyrosine-protein phosphatase non-receptor type substrate 1 (Homo sapiens) + Leukocyte surface antigen CD47 (Homo sapiens) (Q08722 whole entry, looked up, the tested form may be a part): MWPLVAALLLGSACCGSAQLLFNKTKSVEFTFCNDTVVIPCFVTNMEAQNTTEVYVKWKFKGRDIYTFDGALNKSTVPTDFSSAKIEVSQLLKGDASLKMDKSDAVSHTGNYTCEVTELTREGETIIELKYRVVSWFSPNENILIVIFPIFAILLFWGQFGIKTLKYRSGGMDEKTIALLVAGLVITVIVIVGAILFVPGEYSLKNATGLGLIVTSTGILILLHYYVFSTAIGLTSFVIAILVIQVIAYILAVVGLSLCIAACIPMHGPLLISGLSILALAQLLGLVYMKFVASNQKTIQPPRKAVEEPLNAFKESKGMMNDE
Outline: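 In PBS (pH 7.4) with 0.05% IGEPAL CA-630, compound is preincubated with biotin-Avi-SIRPalpha ectodomain before His-CD47 ectodomain and affinity beads are added. Light-protected room-temperature incubations; AlphaScreen readout.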

[2] = qHTS of pediatric cancer cell lines to identify multiple opportunities for drug repurposing: Primary screen for TC32 cells (AID 1347089); note: nearly all actives have a fitted effect of over 60% in size; note: potency is the fitted concentration of half-maximal effect
Outline: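 In the primary qHTS, MIPE compounds were tested at 11 concentrations (0.78 nM to 46 µM) and NPC compounds at 8 (0.59 nM to 46 µM) on TC32 cells for 48 h. CellTiter-Glo luminescence gave viability.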

[3] = qHTS of pediatric cancer cell lines to identify multiple opportunities for drug repurposing: Primary screen for DAOY cells (AID 1347090); note: nearly all actives have a fitted effect of over 55% in size; note: potency is the fitted concentration of half-maximal effect
Outline: (§1)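 Eight- or eleven-point concentration series, 48 h treatment at 37 degrees C in growth media; readout CellTiter-Glo luminescence. Potency and efficacy were taken from the concentration-response curves.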

[4] = qHTS of pediatric cancer cell lines to identify multiple opportunities for drug repurposing: Primary screen for A673 cells (AID 1347092); note: nearly all actives have a fitted effect of over 45% in size
Outline: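 48 h compound exposure, A673, 500-1,000 cells/well, 37 degrees C/5% CO2. MIPE: 11-point, 0.78 nM-46 µM; NPC: 8-point, 0.59 nM-46 µM (final). Readout CellTiter-Glo luminescence after 15 min RT.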

[5] = qHTS of pediatric cancer cell lines to identify multiple opportunities for drug repurposing: Primary screen for U-2 OS cells (AID 1347096); note: nearly all actives have a fitted effect of over 50% in size; note: potency is the fitted concentration of half-maximal effect
Outline: (§2)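 Cells (500-1,000/well) in growth media were settled 5 h at 37 degrees C, then given compounds for 48 h. Viability was read as CellTiter-Glo luminescence. Primary runs used MIPE at 11 points (0.78 nM-46 µM) and NPC at 8 points (0.59 nM-46 µM); follow-ups used 11 points.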

[6] = qHTS of pediatric cancer cell lines to identify multiple opportunities for drug repurposing: Primary screen for NB1643 cells (AID 1347099); note: nearly all actives have a fitted effect of over 50% in size
Outline: (§3)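 CRCs from 8- or 11-point titrations (lowest final 0.59 nM NPC, 0.78 nM MIPE). Cell viability: CellTiter-Glo after 48 h incubation, 15 min room-temperature development, luminescence imaging.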

[7] = qHTS of pediatric cancer cell lines to identify multiple opportunities for drug repurposing: Primary screen for LAN-5 cells (AID 1347100); note: potency is the fitted concentration of half-maximal effect
Outline: as §2

[8] = qHTS of pediatric cancer cell lines to identify multiple opportunities for drug repurposing: Primary screen for Rh18 cells (AID 1347102); note: nearly all actives have a fitted effect of over 65% in size
Outline: as §2

[9] = qHTS of pediatric cancer cell lines to identify multiple opportunities for drug repurposing: Primary screen for RD cells (AID 1347104); note: nearly all actives have a fitted effect of over 55% in size; note: potency is the fitted concentration of half-maximal effect
Outline: as §3

[10] = qHTS of pediatric cancer cell lines to identify multiple opportunities for drug repurposing: Primary screen for MG 63 (6-TG R) cells (AID 1347105); note: nearly all actives have a fitted effect of over 50% in size; note: potency is the fitted concentration of half-maximal effect
Outline: as §3

[11] = qHTS of pediatric cancer cell lines to identify multiple opportunities for drug repurposing: Primary screen for control Hh wild type fibroblast cells (AID 1347106);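 note: series mostly up to about 46 µM; a drop in luminescence marks cytotoxicity and a rise apparent proliferation; nearly all actives have a fitted effect of over 55% in size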
Outline: as §2

[12] = qHTS of pediatric cancer cell lines to identify multiple opportunities for drug repurposing: Primary screen for SJ-GBM2 cells (AID 1347091)
Outline: as §1

[13] = qHTS of pediatric cancer cell lines to identify multiple opportunities for drug repurposing: Primary screen for SK-N-MC cells (AID 1347093); note: potency is the fitted concentration of half-maximal effect
Outline: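 Metabolically active cells were quantified by ATP-dependent luminescence (CellTiter-Glo, 15 min at room temperature) following 48 h treatment. Cells had been plated at 500-1,000 per well and settled for 5 h beforehand.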

[14] = qHTS of pediatric cancer cell lines to identify multiple opportunities for drug repurposing: Primary screen for BT-37 cells (AID 1347094); note: potency is the fitted concentration of half-maximal effect
Outline: as §3

[15] = qHTS of pediatric cancer cell lines to identify multiple opportunities for drug repurposing: Primary screen for NB-EBc1 cells (AID 1347095); note: potency is the fitted concentration of half-maximal effect
Outline: as §3

[16] = qHTS of pediatric cancer cell lines to identify multiple opportunities for drug repurposing: Primary screen for Saos-2 cells (AID 1347097); note: nearly all actives have a fitted effect of over 40% in size; note: potency is the fitted concentration of half-maximal effect
Outline: as §3

[17] = qHTS of pediatric cancer cell lines to identify multiple opportunities for drug repurposing: Primary screen for SK-N-SH cells (AID 1347098); note: nearly all actives have a fitted effect of over 65% in size; note: potency is the fitted concentration of half-maximal effect
Outline: (§4)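 Cells (500-1,000/well) rested 5 h, then received compounds for 48 h; metabolically active cells were measured by CellTiter-Glo luminescence. Final concentrations spanned up to 46 µM (MIPE, 11-point) or 0.59 nM-46 µM (NPC, 8-point) in primary screens, 11-point in follow-ups.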

[18] = qHTS of pediatric cancer cell lines to identify multiple opportunities for drug repurposing: Primary screen for BT-12 cells (AID 1347101); note: nearly all actives have a fitted effect of over 25% in size; note: potency is the fitted concentration of half-maximal effect
Outline: as §4

[19] = qHTS of pediatric cancer cell lines to identify multiple opportunities for drug repurposing: Primary screen for OHS-50 cells (AID 1347103); note: nearly all actives have a fitted effect of over 40% in size; note: potency is the fitted concentration of half-maximal effect
Outline: as §4

[20] = target: Parathyroid hormone/parathyroid hormone-related peptide receptor (Homo sapiens) (UniProt Q03431); assay: qHTS for PTHR1 Agonists: Optimization Screen against the NCGC LOPAC library (AID 1347079);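 note: GloSensor cAMP luminescence in HEK-293 GP2 cells expressing human PTHR1 with IBMX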
Chain of Parathyroid hormone/parathyroid hormone-related peptide receptor (Homo sapiens) (Q03431 whole entry, looked up): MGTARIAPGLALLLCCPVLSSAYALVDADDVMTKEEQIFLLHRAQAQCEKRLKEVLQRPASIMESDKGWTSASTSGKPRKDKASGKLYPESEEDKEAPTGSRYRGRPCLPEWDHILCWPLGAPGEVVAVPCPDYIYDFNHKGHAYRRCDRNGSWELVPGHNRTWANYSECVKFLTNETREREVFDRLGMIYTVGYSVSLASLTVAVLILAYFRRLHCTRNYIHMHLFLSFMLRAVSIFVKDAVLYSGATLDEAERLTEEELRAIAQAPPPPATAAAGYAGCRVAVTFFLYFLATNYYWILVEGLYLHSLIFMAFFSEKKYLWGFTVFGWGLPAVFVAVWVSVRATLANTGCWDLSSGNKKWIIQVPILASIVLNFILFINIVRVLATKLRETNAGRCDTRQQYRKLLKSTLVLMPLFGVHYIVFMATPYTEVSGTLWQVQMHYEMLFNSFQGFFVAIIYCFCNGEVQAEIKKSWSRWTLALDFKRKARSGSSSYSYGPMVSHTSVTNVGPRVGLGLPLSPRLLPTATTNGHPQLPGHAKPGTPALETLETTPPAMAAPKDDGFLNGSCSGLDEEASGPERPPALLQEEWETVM
Outline: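 HEK-293 GP2 cells, PTHR1 + GloSensor cAMP; 3000 cells/well, o/n. Luciferin + IBMX 0.5mM each (stock), 1 hr 37C. Cpd titration, 1 hr 37C. Lum after 15 min RT. Ctrl M-PTH(1-15) top 10uM.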

Measured: Potency

CCN(CC)CCOC(=O)C1(C2CCCCC2)CCCCC1
inactive: [1] | [2] | [3] | [4] | [5] | [6] | [7] | [8] | [9] | [10] | [11]

CCOC(=O)[C@H](CCc1ccccc1)N[C@@H](C)C(=O)N1C(=O)N(C)C[C@H]1C(=O)O
not listed: [1] | [20]
inactive: all other assays above

CN1[C@@H]2CC[C@H]1CC(OC(=O)C(O)c1ccccc1)C2 (some centres not stated)
not listed: [1] | [20]
inactive: all other assays above

NC(=O)NNc1ccccc1
not listed: [1] | [10] | [20]
inactive: all other assays above

CC[C@H]1CN2CCc3cc(OC)c(OC)cc3[C@@H]2C[C@@H]1C[C@H]1NCCc2cc(OC)c(OC)cc21
active: [2] 333 nM | [3] 1060 nM | [14] 389 nM | [15] 750 nM | [5] 1330 nM | [16] 376 nM | [17] 433 nM | [7] 335 nM | [18] 347 nM | [19] 347 nM | [9] 335 nM | [10] 2110 nM
inactive: [1]

CNCCCC1c2ccccc2C=Cc2ccccc21
inactive: [1] | [2] | [15] | [11]
active: [13] 11900 nM | [19] 21900 nM | [9] 26600 nM

CC(CN(C)C)CN1c2ccccc2CCc2ccccc21 (configuration not stated)
inactive: [1] | [2] | [3] | [13] | [15] | [5] | [6] | [10] | [11]
active: [19] 17400 nM

CC1=C(CC(=O)O)c2cc(F)ccc2/C1=C\c1ccc(S(C)=O)cc1 (configuration not stated)
not listed: [1] | [7] | [8]
inactive: all other assays above

CCOC(CN1CCN(CC(C)C(=O)c2ccccc2)CC1)c1ccccc1 (configuration not stated)
not listed: [1] | [20]
inactive: all other assays above

Cn1c(=O)c2c(ncn2CC2OCCO2)n(C)c1=O
not listed: [1] | [20]
inactive: all other assays above

Cc1ncc([N+](=O)[O-])n1CC(O)CCl (configuration not stated)
not listed: [1] | [20]
inactive: all other assays above

O=S(=O)(O)NC1CCCCC1
not listed: [1] | [20]
inactive: all other assays above

CC(C)(C)NCC(O)COc1ccc(NC(=O)NC2CCCCC2)cc1 (configuration not stated)
not listed: [1] | [20]
inactive: all other assays above

CC[C@@]1(c2ccccc2)NC(=O)N(C)C1=O
not listed: [1] | [20]
inactive: all other assays above

NC(CSCC(=O)O)C(=O)O (configuration not stated)
not listed: [1] | [20]
inactive: all other assays above

Reference: PubChem BioAssay (NCATS)
